Laboratory results taken from PubChem BioAssay AID1159580 (chemical genetic matrix, 2015).
The campaign covered roughly 5,500 compounds. About 2,000 (36%) were called active. Another 18% or so got no clear call; they are omitted. Cut-off read from the data, not from the text of the source: active = normalized growth mostly below about 0.91 (no sharp cut-off); inconclusive = no clear call, values can overlap the other calls; inactive = mostly above about 0.92. This is one part of the list.

Experiment: chemical genetic growth profiling, strain panel (AID 1159580);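 note: tested at 20 µM; growth read once vehicle control cultures reached saturation at 30 °C; 1 = growth at the plate median or of vehicle wells; lower values mean less growth of the strain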
Conditions: S. cerevisiae deletion strains, growth OD
[1] = locus YAL013W, strain DEP1, active compounds read low
[2] = locus YBR229C, strain ROT2, active compounds read low
[3] = locus YDL101C, strain DUN1, active compounds read low
[4] = locus YDR150W, strain NUM1, active compounds read low
[5] = locus YEL061C, strain CIN8, active compounds read low
[6] = locus YGR078C, strain PAC10, active compounds read low
[7] = locus YHR030C, strain SLT2, active compounds read low
[8] = locus YHR087W, strain rtc3, active compounds read low
[9] = locus YJL187C, strain SWE1, active compounds read low
[10] = locus YJR043C, strain POL32, active compounds read low
[11] = locus YJR075W, strain HOC1, active compounds read low
[12] = locus YLR039C, strain RIC1, active compounds read low
[13] = locus YLR058C, strain SHM2 (second series), active compounds read low
[14] = locus YLR085C, strain ARP6, active compounds read low
[15] = locus YLR262C, strain YPT6, active compounds read low
[16] = locus YML094W, strain GIM5, active compounds read low
[17] = locus YMR219W, strain ESC1, active compounds read low
[18] = locus YMR263W, strain SAP30, active compounds read low
[19] = locus YMR307W, strain GAS1, active compounds read low
[20] = locus YNL153C, strain GIM3, active compounds read low
[21] = locus YNL298W, strain CLA4 (second series), active compounds read low
[22] = locus YNL322C, strain KRE1, active compounds read low
[23] = locus YNR030W, strain Alg12, active compounds read low
[24] = locus YPL055C, strain LGE1, active compounds read low
[25] = locus YPL241C, strain CIN2, active compounds read low
[26] = locus YPR135W, strain CTF4, active compounds read low

Measured: normalized growth

FC(F)(F)c1ccc(-n2cncn2)nc1
active: [14] 1.24 [resistant]
inactive: [1] 1.03 | [2] 1.01 | [3] 1 | [4] 0.988 | [5] 1.01 | [6] 1.01 | locus YGR229C, strain SMI1, active compounds read low 1.01 | [7] 1.09 | [8] 1.02 | [9] 1.01 | [10] 1.02 | [11] 0.99 | [12] 1.04 | [13] 1 | [15] 1.01 | [16] 1.07 | [17] 1.01 | [18] 1.01 | [19] 1.08 | [20] 0.996 | [21] 1.07 | [22] 1 | [23] 1.04 | locus YOL006C, strain TOP1, active compounds read low 1.25 | [24] 1.07 | [25] 1 | [26] 1.15

Nc1ccc(N2CCN(c3ccc(C(F)(F)F)cn3)CC2)nc1
active: [7] 0.724
inactive: locus YAR019C, strain CDC15, active compounds read low 0.974 | locus YBL105C, strain PKC1, active compounds read low 0.984 | locus YBR135W, strain CKS1, active compounds read low 0.969 | locus YBR136W, strain MEC1, active compounds read low 0.983 | locus YBR160W, strain CDC28, active compounds read low 0.964 | locus YDL017W, strain CDC7, active compounds read low 0.98 | locus YDL028C, strain MPS1, active compounds read low 0.949 | [3] 0.987 | locus YDL108W, strain KIN28, active compounds read low 0.966 | locus YDL132W, strain cdc53, active compounds read low 0.992 | locus YDL214C, strain PRR2, active compounds read low 0.927 | locus YDR052C, strain DBF4, active compounds read low 0.988 | locus YDR054C, strain cdc34, active compounds read low 0.994 | locus YDR226W, strain ADK1, active compounds read low 0.975 | locus YDR477W, strain SNF1, active compounds read low 0.862 | locus YER123W, strain YCK3, active compounds read low 0.879 | locus YER133W, strain GLC7, active compounds read low 0.916 | locus YFL009W, strain cdc4, active compounds read low 0.968 | locus YFL029C, strain CAK1, active compounds read low 0.971 | locus YFR003C, strain YPI1, active compounds read low 0.981 | locus YFR019W, strain FAB1, active compounds read low 0.862 | locus YFR028C, strain CDC14, active compounds read low 0.982 | locus YGR040W, strain KSS1, active compounds read low 0.865 | locus YGR052W, strain FMP48, active compounds read low 0.968 | locus YGR092W, strain DBF2, active compounds read low 0.722 | locus YHR079C, strain IRE1, active compounds read low 0.948 | locus YHR082C, strain KSP1, active compounds read low 0.966 | locus YHR205W, strain SCH9, active compounds read low 0.986 | locus YIL147C, strain SLN1, active compounds read low 0.973 | locus YJL095W, strain BCK1, active compounds read low 0.809 | locus YJL128C, strain PBS2, active compounds read low 1.02 | locus YJL157C, strain FAR1, active compounds read low 0.921 | locus YJR016C, strain ILV3, active compounds read low 0.976 | locus YJR066W, strain TOR1 (second series), active compounds read low 0.775 | locus YJR066W, strain TOR1, active compounds read low 0.879 | locus YKL048C, strain ELM1, active compounds read low 1.03 | locus YKL067W, strain YNK1, active compounds read low 0.91 | locus YKL101W, strain HSL1, active compounds read low 0.98 | locus YKL193C, strain SDS22, active compounds read low 0.983 | locus YKL203C, strain TOR2, active compounds read low 0.976 | locus YLR113W, strain HOG1, active compounds read low 0.991 | locus YLR133W, strain CKI1, active compounds read low 0.96 | locus YLR403W, strain SFP1, active compounds read low 0.9 | locus YML070W, strain DAK1, active compounds read low 0.917 | locus YMR001C, strain CDC5, active compounds read low 0.977 | locus YMR205C, strain PFK2 (second series), active compounds read low 0.952 | locus YMR277W, strain FCP1, active compounds read low 0.952 | locus YNL006W, strain LST8, active compounds read low 0.967 | locus YNL020C, strain ARK1, active compounds read low 0.95 | locus YNL161W, strain CBK1, active compounds read low 0.991 | locus YNL183C, strain NPR1, active compounds read low 1.01 | locus YNL207W, strain RIO2, active compounds read low 0.959 | locus YNL222W, strain SSU72, active compounds read low 0.956 | locus YNL307C, strain MCK1 (second series), active compounds read low 0.916 | locus YOL078W, strain AVO1, active compounds read low 0.982 | locus YOL136C, strain PFK27, active compounds read low 0.928 | locus YOR061W, strain CKA2, active compounds read low 0.943 | locus YOR119C, strain RIO1, active compounds read low 0.923 | locus YOR231W, strain MKK1, active compounds read low 0.904 | locus YOR329C, strain SCD5, active compounds read low 0.986 | locus YPL031C, strain PHO85, active compounds read low 0.876 | locus YPL153C, strain RAD53, active compounds read low 0.835 | locus YPL204W, strain HRR25, active compounds read low 0.828 | locus YPL209C, strain IPL1, active compounds read low 0.991 | locus YPL256C, strain CLN2, active compounds read low 0.983 | locus YPR025C, strain CCL1, active compounds read low 0.981 | locus YPR106W, strain ISR1, active compounds read low 1.01 | locus YPR111W, strain DBF20, active compounds read low 1.02 | strain NNK1, active compounds read low 0.984 | strain TSCII, active compounds read low 0.97

Cc1onc(-c2c(F)cccc2Cl)c1C(=O)N1CCN(c2ncccc2C(F)(F)F)CC1
inactive: [1] 0.98 | [2] 0.975 | [3] 0.977 | locus YDL134C, strain PPH21, active compounds read low 0.993 | [4] 0.972 | [5] 0.952 | [6] 1.01 | [7] 0.928 | [8] 0.964 | [9] 0.988 | [10] 1 | [11] 1.01 | locus YKL190W, strain CNB1, active compounds read low 1 | [12] 0.993 | [13] 0.987 | [14] 1.02 | [15] 0.98 | [16] 0.969 | [17] 0.984 | [18] 1.01 | [19] 1.07 | [20] 1 | [21] 0.965 | [22] 0.977 | [23] 0.99 | [24] 0.977 | [25] 1.08 | [26] 0.993
